Reference: the supplement of paper PMC10037445
Whole data set: some 2,900 compounds, median “IRF Lucia reporter activity, fold change vs agonist alone” near 0.9, cut for the highest 2% near 2.8. This is one part of a sample in which the highest values are shown more often than they occur.

Experiments:
RAW-Dual [1] = assay: IRF Lucia reporter activity, fold change vs agonist alone; cytotoxicity flag (confluency mask): not cytotoxic; higher = enhanced IRF activity
In short: (§1)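 Library stock was pin-tooled at 50 nL into 384-well plates of RAW-Dual macrophages (50,000 cells/well, DMEM), followed 1 h later by a PRR agonist, and the cells were kept at 37 °C, 5% CO2. Supernatant collected after 20 hours was read for IRF by QuantiLuc luminescence and for NF-κB by QuantiBlue absorbance at 620 nm. Reporter activity is fold change over agonist-alone wells, and a well counted as cytotoxic when its IncuCyte confluency was below 70% of agonist controls in both mask sets.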

RAW-Dual [2] = assay: IRF Lucia reporter activity, fold change vs agonist alone; higher = enhanced IRF activity; details: agonist: MPLA (TLR4) […]
In short: as §1

RAW-Dual [3] = assay: IRF Lucia reporter activity, fold change vs agonist alone; cytotoxicity flag (confluency mask): cytotoxic (confluency <70% of control); higher = enhanced IRF activity
In short: as §1

[4] = agonist: 3'3'-cGAMP (STING) 10 ug/mL
[5] = library stock concentration (final ~1000-fold dilution): 10 mM, cytotoxicity flag (confluency mask): not cytotoxic
[6] = library stock concentration (final ~1000-fold dilution): 10 mM, cytotoxicity flag (confluency mask): cytotoxic (confluency <70% of control)

## CC1CC(C(=O)O)C2CCC3(C)C(=CCC4C5(C)CCC(O)C(C)(C)C5CCC43C)C2C1C (stereo unspecified) (library stock concentration (final ~1000-fold dilution): 10 mM)
RAW-Dual [1]; [4]
  IRF Lucia reporter activity: 0.973
RAW-Dual [1]; agonist: LPS (TLR4) 0.1 ug/mL
  IRF Lucia reporter activity: 1.12

## CC1CC(C(=O)O)C2CCC3(C)C(=CCC4C5(C)CCC(O)C(C)(C)C5CCC43C)C2C1C (stereo unspecified)
RAW-Dual [2]; [5]
  IRF Lucia reporter activity: 1.06

## Cc1[nH]c(C=C2C(=O)Nc3ccc(F)cc32)c(C)c1C(=O)NCCN1CCCC1
RAW-Dual [2]; library stock concentration (final ~1000-fold dilution): 2 mM, cytotoxicity flag (confluency mask): not cytotoxic
  IRF Lucia reporter activity: 0.869

## Cc1[nH]c(C=C2C(=O)Nc3ccc(F)cc32)c(C)c1C(=O)NCCN1CCCC1 (library stock concentration (final ~1000-fold dilution): 2 mM)
RAW-Dual [1]; [4]
  IRF Lucia reporter activity: 0.0313
RAW-Dual [1]; agonist: LPS (TLR4) 0.1 ug/mL
  IRF Lucia reporter activity: 0.194

## CC(c1ncncc1F)C(O)(Cn1cncn1)c1ccc(F)cc1F (stereo unspecified) (library stock concentration (final ~1000-fold dilution): 10 mM)
RAW-Dual [1]; [4]
  IRF Lucia reporter activity: 1.11
RAW-Dual [1]; agonist: LPS (TLR4) 0.1 ug/mL
  IRF Lucia reporter activity: 0.893

## CC(c1ncncc1F)C(O)(Cn1cncn1)c1ccc(F)cc1F (stereo unspecified)
RAW-Dual [2]; [5]
  IRF Lucia reporter activity: 0.639

## CC1Cc2c([nH]c3ccccc23)C(c2c(F)cc(/C=C/C(=O)O)cc2F)N1CC(C)(C)F (stereo unspecified) (library stock concentration (final ~1000-fold dilution): 10 mM)
RAW-Dual [1]; [4]
  IRF Lucia reporter activity: 1.14
RAW-Dual [1]; agonist: LPS (TLR4) 0.1 ug/mL
  IRF Lucia reporter activity: 1.23

## Cl.O=C(NC1CCNCC1)c1n[nH]cc1NC(=O)c1c(Cl)cccc1Cl (library stock concentration (final ~1000-fold dilution): 10 mM)
RAW-Dual [3]; [4]
  IRF Lucia reporter activity: 0.0898
RAW-Dual [3]; agonist: LPS (TLR4) 0.1 ug/mL
  IRF Lucia reporter activity: 0.581

## CS(=O)(=O)O.CS(=O)(=O)O.Cc1ccc(C(=O)Nc2ccc(CN3CCN(C)CC3)c(C(F)(F)F)c2)cc1C#Cc1cnc2[nH]ncc2c1
RAW-Dual [2]; [6]
  IRF Lucia reporter activity: 0.0201

## CS(=O)(=O)O.CS(=O)(=O)O.Cc1ccc(C(=O)Nc2ccc(CN3CCN(C)CC3)c(C(F)(F)F)c2)cc1C#Cc1cnc2[nH]ncc2c1 (library stock concentration (final ~1000-fold dilution): 10 mM)
RAW-Dual [3]; [4]
  IRF Lucia reporter activity: 0.00912
RAW-Dual [3]; agonist: LPS (TLR4) 0.1 ug/mL
  IRF Lucia reporter activity: 0.0192

## COc1ccc(-c2cc3c(C)nc(N)nc3n(C3CCC(OCCO)CC3)c2=O)cn1 (stereo unspecified) (library stock concentration (final ~1000-fold dilution): 10 mM)
RAW-Dual [3]; [4]
  IRF Lucia reporter activity: 0.282
RAW-Dual [3]; agonist: LPS (TLR4) 0.1 ug/mL
  IRF Lucia reporter activity: 0.508

## COc1ccc(-c2cc3c(C)nc(N)nc3n(C3CCC(OCCO)CC3)c2=O)cn1 (stereo unspecified)
RAW-Dual [2]; [6]
  IRF Lucia reporter activity: 0.387

## Nc1nc2cc(-c3ccc4ncc(C(=O)N5CCOCC5)n4c3)ccc2o1 (library stock concentration (final ~1000-fold dilution): 10 mM)
RAW-Dual [1]; [4]
  IRF Lucia reporter activity: 0.343
RAW-Dual [1]; agonist: LPS (TLR4) 0.1 ug/mL
  IRF Lucia reporter activity: 1.04

## CCOC(=O)c1cnc2ccc(-c3cncc(NS(=O)(=O)c4ccccc4)c3)cn12
RAW-Dual [2]; [6]
  IRF Lucia reporter activity: 4.46

## CCOC(=O)c1cnc2ccc(-c3cncc(NS(=O)(=O)c4ccccc4)c3)cn12 (library stock concentration (final ~1000-fold dilution): 10 mM)
RAW-Dual [3]; [4]
  IRF Lucia reporter activity: 0.284
RAW-Dual [3]; agonist: LPS (TLR4) 0.1 ug/mL
  IRF Lucia reporter activity: 4.78

## COCCNCCc1cccc(Nc2ncc3c(n2)-c2ccccc2C(c2ccccc2F)C3)c1 (stereo unspecified) (library stock concentration (final ~1000-fold dilution): 10 mM)
RAW-Dual [3]; [4]
  IRF Lucia reporter activity: 0.0166
RAW-Dual [3]; agonist: LPS (TLR4) 0.1 ug/mL
  IRF Lucia reporter activity: 0.159

## CN1CCC(c2c(O)cc(O)c3c(=O)cc(-c4ccccc4Cl)oc23)C1CO.Cl (stereo unspecified) (library stock concentration (final ~1000-fold dilution): 10 mM)
RAW-Dual [3]; [4]
  IRF Lucia reporter activity: 0.00862
RAW-Dual [3]; agonist: LPS (TLR4) 0.1 ug/mL
  IRF Lucia reporter activity: 0.0242

## CN(CC1COCCO1)S(=O)(=O)Nc1ccc2ccc3ncc(-c4cnn(C)c4)cc3c(=O)c2c1 (stereo unspecified)
RAW-Dual [2]; [5]
  IRF Lucia reporter activity: 0.63

## CN(CC1COCCO1)S(=O)(=O)Nc1ccc2ccc3ncc(-c4cnn(C)c4)cc3c(=O)c2c1 (stereo unspecified) (library stock concentration (final ~1000-fold dilution): 10 mM)
RAW-Dual [1]; [4]
  IRF Lucia reporter activity: 0.306
RAW-Dual [1]; agonist: LPS (TLR4) 0.1 ug/mL
  IRF Lucia reporter activity: 0.736

## COC(=O)C1=COC(OC2OC(CO)C(O)C(O)C2O)C2C1CC(O)C2C (stereo unspecified) (library stock concentration (final ~1000-fold dilution): 10 mM)
RAW-Dual [1]; [4]
  IRF Lucia reporter activity: 1.08
RAW-Dual [1]; agonist: LPS (TLR4) 0.1 ug/mL
  IRF Lucia reporter activity: 1.3

## COC(=O)C1=COC(OC2OC(CO)C(O)C(O)C2O)C2C1CC(O)C2C (stereo unspecified)
RAW-Dual [2]; [5]
  IRF Lucia reporter activity: 1.12

## CCCc1cc(C)[nH]c(=O)c1CNC(=O)c1cc(-c2ccc(N3CCN(C)CC3)nc2)nc2c1cnn2C(C)C (library stock concentration (final ~1000-fold dilution): 10 mM)
RAW-Dual [1]; [4]
  IRF Lucia reporter activity: 0.763
RAW-Dual [1]; agonist: LPS (TLR4) 0.1 ug/mL
  IRF Lucia reporter activity: 1.35

## CCN(C)S(=O)(=O)Nc1ccc(F)c(C(=O)c2c[nH]c3ncc(-c4cnc(C5CC5)nc4)cc23)c1F (library stock concentration (final ~1000-fold dilution): 10 mM)
RAW-Dual [1]; [4]
  IRF Lucia reporter activity: 0.0563
RAW-Dual [1]; agonist: LPS (TLR4) 0.1 ug/mL
  IRF Lucia reporter activity: 0.409

## Cc1ccc2c(=O)c3cccc(CC(=O)O)c3oc2c1C (library stock concentration (final ~1000-fold dilution): 10 mM)
RAW-Dual [1]; [4]
  IRF Lucia reporter activity: 1.08
RAW-Dual [1]; agonist: LPS (TLR4) 0.1 ug/mL
  IRF Lucia reporter activity: 6.08

## Cc1ccc2c(=O)c3cccc(CC(=O)O)c3oc2c1C
RAW-Dual [2]; [5]
  IRF Lucia reporter activity: 0.965
